Laboratory results reported in PubChem BioAssay (Tox21).
Results filed as inconclusive are left out. A call without a number means that no potency is given here. Calls of active or inactive are those of the source. Unless noted, the call rests on the fitted dose curve; in most records, active means well fitted curve in the direction sought with a large enough effect in the repeat runs; inconclusive means weak or mixed curves; inactive means no such curve, though single readings can be large; an effect the other way counts as inactive or inconclusive.

Experiments:
[1] = molecular target: Progesterone receptor (Homo sapiens) (UniProt P06401); assay: qHTS assay to identify small molecule agonists of the progesterone receptor (PR) signaling pathway (AID 1346784; calls by dose curve; further: nearly all actives have a fitted effect of over 30% in size; further: potency means the concentration at half of the fitted maximal effect)
Chain of Progesterone receptor (Homo sapiens) (P06401 whole entry, looked up): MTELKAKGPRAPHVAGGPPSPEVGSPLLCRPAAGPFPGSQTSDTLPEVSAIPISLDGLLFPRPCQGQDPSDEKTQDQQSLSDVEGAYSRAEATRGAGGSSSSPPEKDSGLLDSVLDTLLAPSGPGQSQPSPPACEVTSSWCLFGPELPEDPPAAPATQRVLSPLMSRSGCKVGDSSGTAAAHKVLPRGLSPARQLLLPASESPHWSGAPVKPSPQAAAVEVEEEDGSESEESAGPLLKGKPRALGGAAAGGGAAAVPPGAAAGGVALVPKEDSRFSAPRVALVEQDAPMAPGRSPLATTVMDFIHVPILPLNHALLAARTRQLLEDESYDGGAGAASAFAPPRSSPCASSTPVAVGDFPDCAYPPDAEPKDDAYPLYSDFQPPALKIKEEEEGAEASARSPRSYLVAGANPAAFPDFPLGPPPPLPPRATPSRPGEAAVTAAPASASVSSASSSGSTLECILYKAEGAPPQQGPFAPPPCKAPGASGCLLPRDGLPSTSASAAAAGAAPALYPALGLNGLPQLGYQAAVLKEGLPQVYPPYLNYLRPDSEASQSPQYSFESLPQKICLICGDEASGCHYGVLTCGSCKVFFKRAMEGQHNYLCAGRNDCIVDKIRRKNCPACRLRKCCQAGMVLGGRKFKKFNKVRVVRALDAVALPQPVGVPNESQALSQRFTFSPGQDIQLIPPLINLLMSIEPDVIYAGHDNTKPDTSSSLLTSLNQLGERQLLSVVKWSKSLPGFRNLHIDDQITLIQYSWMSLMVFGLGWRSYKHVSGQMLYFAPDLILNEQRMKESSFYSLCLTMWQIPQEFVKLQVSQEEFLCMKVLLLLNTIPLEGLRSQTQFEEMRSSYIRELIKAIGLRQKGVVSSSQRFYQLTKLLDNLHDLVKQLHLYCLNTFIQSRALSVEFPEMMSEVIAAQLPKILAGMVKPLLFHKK
In short: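 Compounds were tested for PR agonism in HEK 293T cells bearing a beta-lactamase gene under UAS control. Treatment lasted 16 hr at 37C; signal came from fluorescence of a FRET substrate.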

[2] = molecular target: Progesterone receptor (Homo sapiens) (UniProt P06401); assay: qHTS assay to identify small molecule antagonists of the progesterone receptor (PR) signaling pathway (AID 1346795; active means well fitted inhibition curve with a large enough effect in the signal ratio in the repeat runs, not every such curve was filed as active; the % refers to the signal ratio)
In short: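 In HEK293T cells bearing the PR-UAS-bla reporter, compound effects on promegestone-driven (1 nM) beta-lactamase expression are assessed after 16 hr using a fluorescent FRET substrate incubated 2 hr at room temperature.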

[3] = qHTS assay to identify small molecule antagonists of the progesterone receptor (PR) signaling pathway - cell viability counter screen (AID 1346798); further: series mostly up to about 92 µM; nearly all actives have a fitted effect of over 50% in size
In short: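 Following a 4 hr attachment, PR-UAS-bla HEK293T cells in charcoal-stripped FBS medium were exposed to compounds with R5020 for 16 hr; CellTiter-Glo was added and luminescence read after 30 min at room temperature.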

[4] = qHTS assay to identify small molecule agonists of the progesterone receptor (PR) signaling pathway - cell viability counter screen (AID 1346799; calls by dose curve; further: nearly all actives have a fitted effect of over 45% in size)
In short: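 Here, 3,000 PR-UAS-bla HEK293T cells per well were treated with compounds for 16 hr after a 6 hr preincubation at 37C and 5% CO2; cell viability is the CellTiter-Glo luminescence signal.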

[5] = qHTS assay to identify small molecule antagonists of the TGF-beta/Smad signaling pathway - cell viability counter screen (AID 1346824); further: nearly all actives have a fitted effect of over 50% in size
In short: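 SBE-bla HEK 293T cells, incubated overnight, then compound plus 0.25 ng/mL TGF-beta1 (stock added) for 5 hr at 37 C. Viability was read in the same wells by CellTiter-Glo luminescence after 30 min at room temperature.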

[6] = qHTS assay to identify small molecule agonists of the TGF-beta/Smad signaling pathway - cell viability counter screen (AID 1346829); further: top concentration of the series differs between compounds; nearly all actives have a fitted effect of over 45% in size
In short: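 Compound-treated SBE-bla HEK 293T cells (5 hr, 37 C) were assessed for viability with CellTiter-Glo in parallel with the reporter read.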

[7] = qHTS assay to identify small molecule agonists of the TGF-beta/Smad signaling pathway (AID 1346859; active means well fitted activation curve with a large enough effect in the signal ratio in the repeat runs, not every such curve was filed as active; the % refers to the signal ratio; further: series mostly up to about 77 µM)
In short: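 Each well held 4,000 SBE-bla HEK 293T cells incubated overnight before compound addition; 5 hr later the cleavable FRET substrate went on for 2 hr at room temperature, and fluorescence was read at two emissions.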

[8] = molecular target: Thyrotropin-releasing hormone receptor (Homo sapiens) (UniProt P34981); assay: qHTS assay to identify small molecule antagonists of the thyrotropin-releasing hormone receptor (TRHR) signaling pathway (AID 1346877; active means well fitted inhibition curve with a large enough effect in the repeat runs, not every such curve was filed as active; further: series mostly up to about 51 µM)
Chain of Thyrotropin-releasing hormone receptor (Homo sapiens) (P34981 whole entry, looked up): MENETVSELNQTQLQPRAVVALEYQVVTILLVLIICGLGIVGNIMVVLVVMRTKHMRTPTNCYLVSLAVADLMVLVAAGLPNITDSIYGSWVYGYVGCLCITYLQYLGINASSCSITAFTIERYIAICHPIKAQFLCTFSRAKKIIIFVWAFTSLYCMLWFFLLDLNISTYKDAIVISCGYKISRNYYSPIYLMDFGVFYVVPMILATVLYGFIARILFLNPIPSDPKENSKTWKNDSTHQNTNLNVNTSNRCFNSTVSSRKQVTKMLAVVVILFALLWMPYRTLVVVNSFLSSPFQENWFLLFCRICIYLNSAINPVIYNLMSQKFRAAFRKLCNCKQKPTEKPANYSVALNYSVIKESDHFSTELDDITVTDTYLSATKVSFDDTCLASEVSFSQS
In short: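 Screening used HEK293 cells engineered with TRHR, with a brief 5 min room-temperature compound exposure preceding addition of TRH to 1 nM. The read-out was kinetic calcium-dye fluorescence, concentration-response from 15 doses in triplicate.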

[9] = Human pregnane X receptor (PXR) small molecule agonists, qHTS cell viability counter screen (AID 1346977); further: nearly all actives have a fitted effect of over 50% in size
In short: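 Tox21 qHTS format; PXR-Luc HepG2, 2,000/well, charcoal-stripped FBS 5%. Cpd exposure 24hr. Read: CellTiter-Fluor fluorescence, multiplexed with luciferase.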

[10] = molecular target: Thyrotropin-releasing hormone receptor (Homo sapiens) (UniProt P34981); assay: qHTS assay to identify small molecule agonists of the thyrotropin-releasing hormone receptor (TRHR) signaling pathway (AID 1346891; calls by dose curve; further: series mostly up to about 58 µM)
In short: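 Screening of agonists relied on calcium signalling in HEK293 cells expressing human TRHR: dye loading 2 h at 37 °C preceded compound addition and a 3-min fluorescence time course.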

| SMILES | Potency [1] | Potency [2] | outcome [3] | outcome [4] | outcome [5] | outcome [6] | outcome [7] | outcome [8] | Potency [9] | outcome [10] |
| --- | --- | --- | --- | --- | --- | --- | --- | --- | --- | --- |
| Nc1nc(N)nc(-c2ccccc2)n1 | inactive | inactive | inactive | inactive | inactive | inactive | inactive | inactive | inactive |  |
| CN1C(=O)CC[C@H]1c1cccnc1 | inactive | inactive | inactive | inactive | inactive | inactive | inactive | inactive | inactive |  |
| NC(=S)NNC(N)=S | inactive | inactive | inactive | inactive | inactive | inactive | inactive | inactive | inactive |  |
| O=C(O)c1cc2ccccc2cc1O | inactive | inactive | inactive | inactive | inactive | inactive | inactive |  | inactive |  |
| CC(=O)OCc1ccco1 | inactive | inactive | inactive | inactive | inactive | inactive | inactive |  | inactive |  |
| CC(C)=CCl | inactive | inactive | inactive | inactive | inactive | inactive | inactive |  | inactive |  |
| CC(C)OC(=O)COc1ccc(Cl)cc1Cl | inactive | inactive | inactive | inactive | inactive | inactive | inactive |  | inactive |  |
| CC(C)c1cccc(C(C)C)c1 |  |  | inactive | inactive | inactive | inactive | inactive |  | inactive |  |
| CCCCOC(=O)c1ccc(N)cc1 | inactive |  | inactive | inactive | inactive | inactive | inactive | inactive | inactive | inactive |
| O=C(OCC1CCC2OC2C1)C1CCC2OC2C1 (stereo unspecified) | inactive | inactive | inactive | inactive | inactive | inactive | inactive |  | inactive |  |
| CC(O)CC(C)(C)O (stereo unspecified) | inactive | inactive | inactive | inactive | inactive | inactive | inactive | inactive | inactive |  |
| CNC(=S)N(C)C | inactive | inactive | inactive | inactive | inactive | inactive | inactive |  | inactive |  |
| O=c1[nH]cnc2[nH]ncc12 | inactive | inactive | inactive | inactive | inactive | inactive | inactive |  | inactive |  |
| c1ccc2c(c1)Cc1ccccc1-2 | inactive | inactive | inactive | inactive | inactive | inactive | inactive |  | inactive |  |
| CN(C)c1ccc(Cc2ccc(N(C)C)cc2)cc1 | inactive | inactive | inactive |  | inactive | inactive | inactive | inactive | inactive | inactive |
| CCOC(=O)c1ccc(N)cc1 | inactive |  | inactive | inactive | inactive | inactive | inactive | inactive | inactive | inactive |

| SMILES | Potency [1] | Potency [2] | outcome [3] | outcome [4] | outcome [5] | outcome [6] | outcome [7] | outcome [8] | Potency [9] | outcome [10] |
| --- | --- | --- | --- | --- | --- | --- | --- | --- | --- | --- |
| CC(C)OP(=O)(CP(=O)(OC(C)C)OC(C)C)OC(C)C | inactive | inactive | inactive | inactive | inactive | inactive | inactive | inactive | inactive |  |
| Nc1ccc(Cl)c(N)c1 | inactive | inactive | inactive | inactive | inactive | inactive | inactive |  | inactive |  |
| CC1(C)NC(=O)NC1=O |  |  | inactive | inactive | inactive | inactive | inactive | inactive | inactive |  |
| COc1ccc([N+](=O)[O-])cc1N | inactive | inactive | inactive | inactive | inactive | inactive | inactive |  | inactive |  |
| CCOCC(=O)O | inactive | inactive | inactive | inactive | inactive | inactive | inactive |  | inactive |  |
| CCNc1ccccc1 | inactive | inactive | inactive | inactive | inactive | inactive | inactive |  | inactive |  |
| NCCN1CCNCC1 | inactive | inactive | inactive | inactive | inactive | inactive | inactive |  | inactive |  |
| Brc1ccc(Br)c(Br)c1 | inactive | inactive | inactive | inactive | inactive | inactive | inactive |  | inactive |  |
| CC(C)(C#N)c1cc(Cn2cncn2)cc(C(C)(C)C#N)c1 | inactive | inactive | inactive | inactive | inactive | inactive | inactive |  | inactive |  |
| CCNc1cccc(C)c1 | inactive | inactive | inactive | inactive | inactive | inactive | inactive |  | inactive |  |
| O=C(O)c1ccccc1C(=O)O | inactive | inactive | inactive | inactive | inactive | inactive | inactive |  | inactive |  |
| CCOC(=O)n1ccn(C)c1=S | inactive | inactive | inactive | inactive | inactive | inactive | inactive |  | inactive |  |
| CCCCCCCC=O | inactive | inactive | inactive | inactive | inactive | inactive | inactive | inactive | inactive |  |
| C=C(C)[C@H]1CC=C(C)C(=O)C1 | inactive | inactive | inactive | inactive | inactive | inactive | inactive |  | inactive |  |
| C[C@]12CCC(=O)C=C1CC[C@@H]1[C@@H]2[C@@H](O)C[C@@]2(C)[C@H]1CC[C@]2(O)C(=O)CO | 30.9 µM (active) |  | inactive | inactive | inactive | inactive | inactive | inactive | inactive | inactive |
| C=CCc1ccc(OC)c(OC)c1 |  |  | inactive | inactive | inactive | inactive | inactive |  | inactive |  |
